HT1080NT lethal – qHTS for induction of synthetic lethality in tumor cells producing 2HG: qHTS for the HT-1080-NT fibrosarcoma cell line | actives 1.6% (n = 360,000) | Potency, µM (top dose mostly 46.1 µM), inactives show at the highest dose activity, negative = less viability, usual class: cytotoxic | HT-1080-NT fibrosarcoma viability, CellTiter-Glo ATP luminescence, 48 h;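 also: NT is the 2HG producing partner of a matched IDH1 knockdown line; 0% = DMSO-treated cells and -100% = media-only wells without cells; nearly all actives have a fitted effect of over 55% in size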
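HT-1080-NT; 750 cells/well; 5% FBS RPMI; 48 h compound, 37 degrees C; CellTiter-Glo luminescence; curve fitting and curve-class assignment.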
KB-3-1 cytotox – qHTS assay for MDR1-selective chemotherapeutics: Primary screen using the parental adenocarcinoma cell KB-3-1; Potency, µM (titrated, usually from 46.1 µM), hits mostly cytotoxic; actives 1.4% (n = 400,000); KB-3-1 viability, CellTiter-Glo ATP luminescence, 72 h; also: % is scaled to controls: 0 for no effect and ±100 for the full control effect; nearly all actives have a fitted effect of over 60% in size
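Multi-concentration cytotoxicity screen in KB-3-1 cells grown in DMEM lacking phenol red with 10% FBS. After 72 h at 37 °C with compound, ATP-dependent luminescence was recorded.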
KB-V1 MDR tox – qHTS assay for MDR1-selective chemotherapeutics: Primary screen using the drug-selected MDR subline cells KB-V1 | KB-V1 MDR cells viability, CellTiter-Glo, 72 h | actives 3.4% (n = 400,000) | Potency, µM (series often up to 46.1 µM), most hits filed as cytotoxic; also: % is scaled to controls: 0 for no effect and ±100 for the full control effect; nearly all actives have a fitted effect of over 60% in size
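Drug-selected KB-V1 cells, grown in DMEM lacking phenol red with 10% FBS, receive compound titrations; after three days at 37 degrees C, surviving cell ATP is quantified by CellTiter-Glo luminescence and responses normalized and curve-fitted.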
MCF10A rerep – A quantitative high throughput screen for small molecules that induce DNA re-replication in MCF 10a normal breast cells. Potency, µM (top dose mostly 46.1 µM), inactives show at the highest dose activity, positive = re-replication, most hits filed as activators. MCF 10A DNA re-replication, Hoechst nuclear intensity, 48 h. actives 2.9% (n = 350,000); also: % of control where 0% means no effect; nearly all actives have a fitted effect of over 50% in size
HT1080 IDH1KD tx – qHTS for induction of synthetic lethality in tumor cells producing 2HG: qHTS for the HT-1080-IDH1KD cell line. HT-1080 IDH1 knockdown viability, ATP luminescence, 48 h. actives 2% (n = 360,000). Potency, µM (doses to about 46.1 µM), without a hit: top-dose activity, negative = toxicity, hits mostly cytotoxic;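 also: 0% = DMSO wells and -100% = cell-free medium wells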
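Luminescent ATP read-out (CellTiter-Glo, 10 min at room temperature) after 48 h compound exposure at 37 °C gave viability of IDH1-knockdown HT-1080 cells. Activity was normalised to DMSO and cell-free wells, then fitted as concentration-response curves.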
SW480 rereplic – A quantitative high throughput screen for small molecules that induce DNA re-replication in SW480 colon adenocarcinoma cells; SW480 DNA re-replication, Hoechst DNA content imaging, 48 h; Potency, µM (titrated, usually from 46.1 µM), for inactives: top-dose re-replication activation, usual class: activators; actives 1.8% (n = 340,000); also: % of control where 0% means no effect; nearly all actives have a fitted effect of over 55% in size
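Cells (250 per well) received 23 nL compound or DMSO by pin tool and were kept 48 hr at 37 C, 5% CO2. Nuclei were then stained with Hoechst for 40 min and scanned for DNA content.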
Starred values were filed as active, the others as inactive; [ ] = remark or other dose. A selection: hits, their analogues and other compounds. The true share with any hit is near 8%. Calls follow the shape of the dose curve; as a rule, active = well fitted curve in the direction sought with a large enough effect; inconclusive = small, poorly fitted or top-dose-only effect, or another doubt; inactive = no such curve, though single readings can be large; an effect the other way counts as inactive or inconclusive. Potency is read from the fitted curve at half-maximal effect.

What do the screens show for `CCOCCCN(C)C1CCN(S(=O)(=O)c2csc(C(N)=O)c2)CC1`?
HT1080NT lethal: 26%; KB-3-1 cytotox: inactive; KB-V1 MDR tox: inconclusive; MCF10A rerep: 7%; HT1080 IDH1KD tx: 8%; SW480 rereplic: 11%

What do the screens show for `COc1ccc(-c2nnc(SC(C)C(=O)Nc3nccs3)n2Cc2ccccc2)cc1OC` (stereo not given)?
HT1080NT lethal: -5%; KB-3-1 cytotox: inactive; KB-V1 MDR tox: inactive; MCF10A rerep: 10%; HT1080 IDH1KD tx: -19%; SW480 rereplic: -5%

What do the screens show for `CCS(=O)(=O)N1Cc2ccccc2CC1C(=O)Nc1ncc(C)s1` (stereo not given)?
HT1080NT lethal: -6%; KB-3-1 cytotox: inactive; KB-V1 MDR tox: inconclusive; MCF10A rerep: -4%; HT1080 IDH1KD tx: 6%; SW480 rereplic: -78%

How did CC(=O)OC(C)(C)/C=C/C(=O)[C@](C)(O)C1[C@H](O)C[C@@]2(C)C3CC=C4C(C=C(O[C@@H]5O[C@H](CO)[C@@H](O)[C@H](O)[C@H]5O)C(=O)C4(C)C)[C@]3(C)C(=O)C[C@]12C (stereo not given in full) do in these assays?
HT1080NT lethal: inconclusive; KB-3-1 cytotox: inconclusive; KB-V1 MDR tox: inconclusive; MCF10A rerep: 5.2µM*; HT1080 IDH1KD tx: 23µM*; SW480 rereplic: 0.92µM*

Results for CCNC(=O)COC(=O)c1cc(C)n(-c2ccccc2)c1C ?
HT1080NT lethal: 13%; KB-3-1 cytotox: inactive; KB-V1 MDR tox: inactive; MCF10A rerep: 13%; HT1080 IDH1KD tx: 0%; SW480 rereplic: inconclusive

How did CC1CC(C)CN(Cc2nc(N)nc(Nc3ccc4ccccc4c3)n2)C1 (stereo not given) do in these assays?
HT1080NT lethal: inconclusive; KB-3-1 cytotox: 12µM*; KB-V1 MDR tox: inconclusive; MCF10A rerep: 5.8µM*; HT1080 IDH1KD tx: inconclusive; SW480 rereplic: 9.2µM*

Results for COCCn1c(SCCCc2ccccc2)nc2c1c(=O)[nH]c(=O)n2C ?
HT1080NT lethal: -2%; KB-3-1 cytotox: inactive; KB-V1 MDR tox: inactive; MCF10A rerep: 3%; HT1080 IDH1KD tx: -3%; SW480 rereplic: -5%

What do the screens show for `C(=C\c1ccnc2ccccc12)/c1ccccc1`?
KB-3-1 cytotox: inactive; KB-V1 MDR tox: inconclusive

What do the screens show for `COc1cc(/C=N/NC(=O)CCN2CCCCC2)ccc1O`?
HT1080NT lethal: 2%; KB-3-1 cytotox: inactive; KB-V1 MDR tox: inactive; MCF10A rerep: -1%; HT1080 IDH1KD tx: 0%; SW480 rereplic: -4%

What do the screens show for `COc1ccc(OC)c(/C=C/C(=O)Nc2cccc(S(=O)(=O)N3CCCC3)c2)c1`?
HT1080NT lethal: 0%; KB-3-1 cytotox: inactive; KB-V1 MDR tox: inactive; MCF10A rerep: 23µM*; HT1080 IDH1KD tx: -6%; SW480 rereplic: 14%

Results for Cc1c(Cl)cccc1Nc1nn2c(=O)c3ccc(C(=O)NCCC4=CCCCC4)cc3nc2s1 ?
KB-3-1 cytotox: inconclusive; KB-V1 MDR tox: inactive

What do the screens show for `COc1ccc2c(c1)CCC1(C)CC(=O)C(Br)=C21` (stereo not given)?
HT1080NT lethal: -13%; KB-3-1 cytotox: inconclusive; KB-V1 MDR tox: 6.5µM*; HT1080 IDH1KD tx: -10%

How did Cc1ccc(S(=O)(=O)N2CCCOC2CNC(=O)C(=O)NCCN2CCOCC2)cc1 (stereo not given) do in these assays?
HT1080NT lethal: -2%; KB-3-1 cytotox: inactive; KB-V1 MDR tox: inactive; MCF10A rerep: 11%; HT1080 IDH1KD tx: -5%; SW480 rereplic: 1%

Results for CCc1ccc(CCC(=O)Nc2ncc(Cc3ccccc3Cl)s2)o1 ?
HT1080NT lethal: 6.5µM*; KB-3-1 cytotox: inconclusive; KB-V1 MDR tox: inactive; MCF10A rerep: 1.6µM*; HT1080 IDH1KD tx: 4.6µM*; SW480 rereplic: 4.6µM*

Results for CCc1cccc(C)c1NC(=O)CSc1nc2ccccc2nc1N1CCOCC1 ?
KB-3-1 cytotox: inactive; KB-V1 MDR tox: inactive

What do the screens show for `Cc1cccn2c(=O)c3cc(C#N)c(=NC(=O)c4cccs4)n(CCCOC(C)C)c3nc12`?
HT1080NT lethal: 0%; KB-3-1 cytotox: inactive; KB-V1 MDR tox: inconclusive; MCF10A rerep: inconclusive; HT1080 IDH1KD tx: 2%; SW480 rereplic: 21µM*

Results for Cc1ccc(NC2=C(N3CCOCC3)C(=O)c3ccccc3C2=O)cc1 ?
HT1080NT lethal: inconclusive; KB-3-1 cytotox: inactive; KB-V1 MDR tox: inconclusive; MCF10A rerep: 1%; HT1080 IDH1KD tx: inconclusive; SW480 rereplic: 1%

What do the screens show for `O=C(NCCCN1CCOCC1)c1ccc(Br)cc1`?
HT1080NT lethal: -1%; KB-3-1 cytotox: inactive; KB-V1 MDR tox: inactive; MCF10A rerep: -4%; HT1080 IDH1KD tx: -5%; SW480 rereplic: -14%

Results for O=C(N/N=C/c1ccccn1)c1[nH]c2ccc([N+](=O)[O-])cc2c1-c1ccccc1 ?
HT1080NT lethal: inconclusive; KB-3-1 cytotox: 9.2µM*; KB-V1 MDR tox: inconclusive; MCF10A rerep: inconclusive; HT1080 IDH1KD tx: inconclusive; SW480 rereplic: inconclusive

What do the screens show for `COc1cccc(/C=N/Nc2ncnc3scc(-c4ccccc4)c23)c1OC`?
HT1080NT lethal: 20µM*; KB-3-1 cytotox: inactive; KB-V1 MDR tox: inactive; MCF10A rerep: inconclusive; HT1080 IDH1KD tx: 11µM*; SW480 rereplic: inconclusive

What do the screens show for `Cc1cccc(NC(=O)CSCC(=O)Nc2ccccc2N2CCCCC2)c1`?
HT1080NT lethal: -25%; KB-3-1 cytotox: inconclusive; KB-V1 MDR tox: 16µM*; MCF10A rerep: 131%; HT1080 IDH1KD tx: -13%; SW480 rereplic: inconclusive

Results for CCSc1nnc(NC(=O)CSc2nccn2-c2cccc(C)c2C)s1 ?
HT1080NT lethal: -1%; KB-3-1 cytotox: inactive; KB-V1 MDR tox: 21µM*; MCF10A rerep: 24%; HT1080 IDH1KD tx: -3%; SW480 rereplic: 2%

Results for Cc1ccc(O)c(NC(=O)c2nc3nc(C)cc(C(F)F)n3n2)c1 ?
KB-3-1 cytotox: inactive; KB-V1 MDR tox: inactive

What do the screens show for `C=C(NC(=O)C(=C)NC(=O)c1csc(C2=N[C@@H]3c4csc(n4)[C@@H]4NC(=O)c5csc(n5)[C@@H]([C@](C)(O)[C@H](C)O)NC(=O)[C@@H]5CSC(=N5)/C(=C/C)NC(=O)[C@@H]([C@H](C)O)NC(=O)c5csc(n5)[C@]3(CC2)NC(=O)[C@@H](C)NC(=O)C(=C)NC(=O)[C@@H](C)NC(=O)[C@@H]([C@@H](C)CC)N[C@H]2C=Cc3c([C@H](C)O)cc(nc3[C@@H]2O)C(=O)O[C@H]4C)n1)C(N)=O`?
MCF10A rerep: 8.1µM*; SW480 rereplic: 7.2µM*

Results for CCN1C(=O)[C@H]2[C@@H](c3ccc(C(F)(F)F)cc3)N[C@]3(CCCN(Cc4ccc(C(F)(F)F)cc4)C3=O)[C@H]2C1=O ?
HT1080NT lethal: -11%; KB-3-1 cytotox: inactive; KB-V1 MDR tox: inactive; HT1080 IDH1KD tx: -13%

Screening data: PubChem, National Center for Advancing Translational Sciences (NCATS)
